These sequences were tested against LGALS7B (assay: pooled miR-30 sensor sort-seq; sequence = guide strand). Details: shRNA.
Note: reference of the scale not given here.

Sequence	sensor-assay potency score (higher = more potent)
TGAAGCCGTCGTCTGACGCGAT	-0.633
ATTGGGAGGAACCAAGCCGCGA	-1.73
TTGGGAGGAACCAAGCCGCGAA	-0.897
TGCTGTTGAAGACCACCTCCGA	-0.584
TTGCTGTTGAAGACCACCTCCG	-0.31
ATGATGAGCACCTCGAAGGGCT	-0.649
TTGAAGACCACCTCCGACGTGT	0.725

The sequences below were run against LHCGR in the same assay as above. Details: shRNA.

Sequence	sensor-assay potency score (higher = more potent)
TATAGTTTGAGTGTTACAGATT	-0.877
TTACTGTGCTTTCACATTGTTT	-1.55
TTGGTAGCCATTAATTCTGGGT	-0.032
TAACTCAGCACATTTGTAGTGT	0.247
TCCATTGTGCATCTTCTCCAGA	-0.921
TAAGCTGAAAAATCTTTCCTTC	0.265
TTATTTGATCCAGTGAAGCCAT	-0.633
TAGTCGAGTGAGACCGGCCGTG	-0.508
TTCACTTTCCTTACTGTGCTTT	0.168
TTGACAAATGTTTCTCTTGATG	-1.44
TAATCGCAGCTTTTGGTCCAGG	-1.08
TTTGGTGGAAGAAATATCCAAG	-0.193

Source: the OligoGym collection
